In PubChem BioAssay:
Where a SMILES comes first, the peptide text is derived from it. The star is where a group is joined. Boc = CC(C)(C)OC(=O)*

assay: inhibitors of Sendai virus-induced IRF3 signaling, primary screen, TLR/RLR signaling modifier project, cell-based, Sendai virus stimulus, luciferase, 10K MLSCN set (AID 602276); details: HEK293 RL24 IRF3 luciferase reporter, at 10 µM, active compounds read high;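 active = inhibition at or above 50% at 10 µM; inactive = inhibition below 50%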;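 also: firefly luciferase from ISG56 promoter only with Renilla not read in this screen; 0% = Sendai virus plus DMSO and 100% = medium plus DMSO without virus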

inhibition, inactive:
COc1ccc2c(c1)c1c(n2C(C)=O)C(OC(C)=O)=NCC1 13.2%, Nc1c(C2=NCCO2)nnn1Cc1ccccc1 19.1%, COc1ccccc1-c1noc(-c2cccnc2)n1 -24.5%, CCn1ncc(C2=NOC(C(=O)NCc3ccc(Cl)cc3)C2)c1C (stereo unspecified) 2.33%, COC(=O)c1cc(Br)c(=O)n(CCN2CCOCC2)c1 13%, COc1ccc(OC)c(S(=O)(=O)Nc2ccc(C(N)=O)cc2)c1 18.4%, O=C(Cn1nc(-c2ccc(Cl)cc2)ccc1=O)NCCCN1CCN(Cc2ccccc2)CC1 -9.82%, CCC1Oc2ccccc2N(CC(=O)Nc2ccc(OC)cc2OC)C1=O (stereo unspecified) -2.59%, COCCCNC(=O)CCc1nc(-c2ccccc2Cl)no1 17.7%, CC(C)(C)OC(=O)N1CCCC1C(=O)N1CCCC1C(=O)N1CCCC1C(=O)O (stereo not drawn) (Boc-Pro-Pro-Pro-OH; configuration not given here) 5.97%, CCOC(=O)N1CCN(S(=O)(=O)c2cc(Cl)c(OC)cc2Cl)CC1 -2.67%, c1ccc(Cn2nnnc2C(c2ccccn2)N2CCOCC2)cc1 (stereo unspecified) -6.48%, Cc1nn(-c2ccc(F)cc2)c2nc(N)c(C#N)c(-c3cccs3)c12 12.4%, O=C(c1ccc(NS(=O)(=O)c2cccs2)cc1)N1CCCCC1 0.00146%, O=c1c2nnn(Cc3ccccc3)c2ncn1-c1ccccc1 14.3%, COc1cccc(CNC(=O)CCn2c(=O)oc3ccccc32)c1 14.4%
